Assay [1] is described as follows: Validation screen for small molecules that induce genotoxicity in human embryonic kidney (HEK293T) cells expressing luciferase-tagged ELG1 (AID 493106). Also: 0% is about no effect. In short, it runs like this:
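Reporter-gene quantitative HTS in HEK293T cells carrying luciferase-tagged ELG1, whose level climbs under genotoxic stress. Compound exposure lasts 16 hr at 37 °C before luciferase detection.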

Assay [2] addresses ATPase family AAA domain-containing protein 5 (Homo sapiens) (UniProt Q96QE3). As to the kind of experiment: Validation screen for small molecules that inhibit ELG1-dependent DNA repair in human embryonic kidney (HEK293T) cells expressing luciferase-tagged ELG1 (AID 493107). Also: nearly all actives have a fitted effect of over 70% in size. Also: potency is read from the fitted curve at half-maximal effect. In short, it runs like this: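 Quantitative HTS in HEK293T cells carrying luciferase-tagged ELG1, stimulated with 5-fluorouridine alongside compound for 16 hr. Loss of luciferase signal marks inhibition of ELG1 response.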

Assay [3] addresses Thyrotropin-releasing hormone receptor (Homo sapiens) (UniProt P34981). The assay is described as follows: qHTS for Small Molecule Agonists and Allosteric Enhancers of Human TRH Receptor: Validation Screen for Agonists (AID 493127;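 active = calcium activation more than 3 SD above the typical response in the agonist read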;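 also: intracellular calcium rise by fluo-8 fluorescence before TRH EC20 addition; 0% is about no effect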). As to conditions: TRH receptor agonist cell assay; at 2 µM; stronger effect = higher value. In short, it runs like this: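 Gq-coupled calcium mobilization in TRHR cells after compound addition, monitored kinetically with fluo-8 dye on an FDSS reader.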

Assay [4] in a line: Nrf2 qHTS screen for inhibitors: Validation (AID 493153; active = well fitted inhibition curve with a large enough effect in the main read-out, with a control signal flat, not every such curve was filed as active). The conditions noted are these: Potency: luciferase luminescence; viability change: measured here: cytotoxicity max response. In short, it runs like this:
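Dose-response validation uses reporter A549 cells with firefly luciferase under an antioxidant response element. Compounds stay on cells 18-24 h at 37°C, and luminescence indicates Nrf2-driven transcription.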
A general note: In qHTS, concentration-response curves come from the screen itself.

Assay [5] can be described thus: qHTS for Inhibitors of Cell Surface uPA Generation: Validation Assay (AID 493164).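 Also: RAW 264.7 macrophage cells exposed to compound for 18 h; 0% is about no effect.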 In short, it runs like this:
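RAW 264.7, 4000 cells/well, o/n plating; cpd 7-pt 1:5 dilution 2.45 nM–38.3 uM final; 18 h, 37 C/5% CO2; ATP-Lite, 5 s luminescence exposure.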

For assay [6], the target named is Galactokinase (Homo sapiens) (UniProt P51570). As to the kind of experiment: qHTS Validation Assay for Inhibitors of Human Galactokinase (GALK) (AID 493189). Also: 0% is about no effect. In short, it runs like this:
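5 nM GALK / 100 uM galactose / 35 uM ATP, 20 mM HEPES pH8.0, 5 mM MgCl2, 60 mM NaCl, 1 mM DTT, 0.01% BSA (final). RT 1 h; Kinase-Glo Plus luminescence.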

The nature of assay [7]: Validation screen for small molecules that induce DNA re-replication in SW480 colon adenocarcinoma cells (AID 504364). Also: 0% is about no effect. In short, it runs like this:
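Cells are treated 48 hr with test compound, stained 40 min with Hoechst at 37 C, and scanned for nuclear fluorescence; compounds inducing re-replication increase nuclei with elevated intensity.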

The target of assay [8] is Peptidyl-prolyl cis-trans isomerase NIMA-interacting 1 (Homo sapiens) (UniProt Q13526). As to the kind of experiment: qHTS Validation Assay to Find Inhibitors of Pin1 (AID 504536; active = well fitted inhibition curve with a large enough effect in the polarisation, with a control signal flat, not every such curve was filed as active; the % refers to the polarisation;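 also: 0% = full Pin1 enzyme wells and -100% = no-enzyme wells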). In short, it runs like this:
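Fluorescence polarization competition: compounds (titration) displace HiFluor-488-labeled Pin1-1b peptide from Pin1 (0.3 uM final) in pH 7.5 HEPES buffer with DTT, 10 min at room temperature; %Activity normalized to no-enzyme wells, curves fitted.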

Assay [9] addresses Phosphoglycerate kinase, glycosomal (Trypanosoma brucei brucei) (UniProt P07378). As to the kind of experiment: qHTS Validation Assay to Find Inhibitors of Phosphoglycerate Kinase (AID 504547).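 Also: control wells lack PGK and mark full inhibition.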 In short, it runs like this: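 PGK activity was coupled to GAPDH (100nM final), which generates the unstable substrate 1,3-bisphosphoglycerate in-well. Reactions ran 60 minutes at room temperature in 100mM TEA pH 7.6, 5mM MgCl2, 0.01% Tween-20, then Kinase-Glo Plus luminescence was read.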

For assay [10], the target named is phosphoglycerate mutase (Leishmania major) (UniProt Q4Q090). The assay is described as follows: qHTS Validation Assay to Find Inhibitors of Phosphoglycerate Mutase (AID 504548).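 Also: end-point luminescence from Kinase-GloPlus after the PGAM reaction; series mostly up to about 58 µM; % is scaled to controls: 0 for no effect and ±100 for the full control effect.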 In short, it runs like this:
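Inhibition of L. major PGAM was assessed by Kinase-GloPlus luminescence following a 45-minute room-temperature reaction with enzyme at 1.25nM final.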

The target in assay [11] is Ubiquitin carboxyl-terminal hydrolase 1 (Homo sapiens) (UniProt O94782). The assay is described as follows: Inhibitors of USP1/UAF1: Pilot qHTS (AID 504865).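 Also: rhodamine fluorescence freed from ubiquitin-rhodamine substrate followed over time; top concentration of the series differs between compounds; % is scaled to controls: 0 for no effect and ±100 for the full control effect; nearly all actives have a fitted effect of over 35% in size.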 In short, it runs like this: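 In 50mM HEPES pH 7.8 containing 0.5mM EDTA, 1mM TCEP, 0.1 mg/ml BSA and 0.01% Tween-20, 1nM USP1/UAF1 is exposed to compound for 15 min, then Ub-Rho (150nM final) is added and fluorescence is read over time.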

Assay [12] is described as follows: qHTS for Inhibitors of ATXN expression: Validation of Cytotoxic Assay (AID 588349).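 Also: cells exposed to compound for 72 hr; % is scaled to controls: 0 for no effect and ±100 for the full control effect.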 In short, it runs like this:
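HEK293, compound dose series, 72 hr / 37 degrees C; viability via CellTiter Glo (intracellular ATP).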

Assay [13] can be described thus: qHTS for Inhibitors of ATXN expression: Validation (AID 588378). Also: series mostly up to about 57 µM; % is scaled to controls: 0 for no effect and ±100 for the full control effect; nearly all actives have a fitted effect of over 75% in size. In short, it runs like this: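 Compounds were pinned onto attached HEK293 cells carrying an ATXN2-firefly luciferase construct and incubated 24 hrs at 37 degrees C. Each well then received a fluorescent viability reagent followed by luciferase substrate for end-point luminescence.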
Assay [14] deals with DNA dC->dU-editing enzyme APOBEC-3G (Homo sapiens) (UniProt Q9HC16). As to the kind of experiment: qHTS for inhibitors of Vif-A3G interactions: Validation (AID 588379). Also: 0% is about no effect. In short, it runs like this:
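HeLa cells stably expressing Vif and A3G-eYFP, 700 cells/well, incubated overnight at 37 deg C, then exposed to compound overnight at 37 deg C. Inhibition of Vif-mediated degradation read as increased yellow fluorescence (Ex 488/Em 500-530) by laser-scanning cytometry.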

The target in assay [15] is ATP-dependent 6-phosphofructokinase (Trypanosoma brucei brucei) (UniProt O15648). The assay is described as follows: qHTS Assay to Find Inhibitors of T. brucei phosphofructokinase: hit validation (AID 492961). Also: series mostly up to about 51 µM; % is scaled to controls: 0 for no effect and ±100 for the full control effect. In short, it runs like this: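 Luminescence from ADP-Glo reports ADP generated as T. brucei PFK (1.25 nM) phosphorylates 0.5 mM fructose-6-phosphate using 0.1 mM ATP. Reactions ran 45 min at room temperature, pH 8.0.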

Assay [16] concerns the target Estrogen receptor (Homo sapiens) (UniProt P03372). As to the kind of experiment: qHTS assay for small molecule antagonists of estrogen receptor alpha signaling (AID 588513; active = well fitted curve in the direction sought with a large enough effect in the signal ratio, with a control signal flat, not every such curve was filed as active; the % refers to the signal ratio; also: % is scaled to controls: 0 for no effect and ±100 for the full control effect). In short, it runs like this:
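Fluorescence from CCF4 substrate after 2 h at room temperature gave reporter activity; cells had been exposed to compound and 0.5nM 17-beta-estradiol for 18 h at 37 C. Hill-equation fitting yielded IC50 and maximal response.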

Assay [17] shares this target. The assay is described as follows: qHTS assay for small molecule agonists of estrogen receptor alpha signaling (AID 588514; calls by dose curve;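 also: 0% = vehicle only and 100% = reference agonist; nearly all actives have a fitted effect of over 70% in size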). In short, it runs like this: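 Reporter-gene assay. […] controls beta-lactamase in HEK 293 GripTite cells; after 18 hrs with compound, CCF4 substrate is added for 2 hrs and fluorescence is read.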

SMILES strings stand for the structures. Records with an inconclusive call do not appear. Calls of active or inactive are those of the source. Unless noted, calls follow the shape of the dose curve; as a rule, active = well fitted curve in the direction sought with a large enough effect; inconclusive = small, poorly fitted or top-dose-only effect, or another doubt; inactive = no such curve, though single readings can be large; an effect the other way counts as inactive or inconclusive.

Chain of Peptidyl-prolyl cis-trans isomerase NIMA-interacting 1 (Homo sapiens) (Q13526 whole entry, looked up): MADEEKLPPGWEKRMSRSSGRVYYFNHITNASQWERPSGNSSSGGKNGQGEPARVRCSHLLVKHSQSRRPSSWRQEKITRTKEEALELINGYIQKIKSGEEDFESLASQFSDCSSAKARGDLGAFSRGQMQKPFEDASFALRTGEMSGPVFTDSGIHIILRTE
Chain of Ubiquitin carboxyl-terminal hydrolase 1 (Homo sapiens) (O94782 whole entry, looked up): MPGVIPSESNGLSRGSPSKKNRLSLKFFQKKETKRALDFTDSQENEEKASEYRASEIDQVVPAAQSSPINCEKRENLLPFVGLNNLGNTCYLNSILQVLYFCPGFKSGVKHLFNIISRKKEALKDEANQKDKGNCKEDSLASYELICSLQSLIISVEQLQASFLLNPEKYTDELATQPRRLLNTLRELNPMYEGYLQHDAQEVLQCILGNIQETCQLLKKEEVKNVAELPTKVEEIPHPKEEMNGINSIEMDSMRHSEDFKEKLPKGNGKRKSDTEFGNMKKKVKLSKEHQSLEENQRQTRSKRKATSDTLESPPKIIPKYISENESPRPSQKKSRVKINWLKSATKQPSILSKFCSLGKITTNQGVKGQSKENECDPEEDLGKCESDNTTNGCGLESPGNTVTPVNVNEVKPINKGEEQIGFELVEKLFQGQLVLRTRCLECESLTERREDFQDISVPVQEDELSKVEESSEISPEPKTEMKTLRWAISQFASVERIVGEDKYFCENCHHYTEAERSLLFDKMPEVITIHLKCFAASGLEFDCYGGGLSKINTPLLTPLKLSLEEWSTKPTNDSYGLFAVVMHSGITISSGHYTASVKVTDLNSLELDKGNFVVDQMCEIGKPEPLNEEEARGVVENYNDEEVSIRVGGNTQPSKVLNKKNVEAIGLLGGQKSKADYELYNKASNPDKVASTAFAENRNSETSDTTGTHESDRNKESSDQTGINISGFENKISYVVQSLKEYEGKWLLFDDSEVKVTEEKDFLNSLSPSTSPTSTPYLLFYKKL
Chain of ATPase family AAA domain-containing protein 5 (Homo sapiens) (Q96QE3 whole entry, looked up, the tested form may be a part): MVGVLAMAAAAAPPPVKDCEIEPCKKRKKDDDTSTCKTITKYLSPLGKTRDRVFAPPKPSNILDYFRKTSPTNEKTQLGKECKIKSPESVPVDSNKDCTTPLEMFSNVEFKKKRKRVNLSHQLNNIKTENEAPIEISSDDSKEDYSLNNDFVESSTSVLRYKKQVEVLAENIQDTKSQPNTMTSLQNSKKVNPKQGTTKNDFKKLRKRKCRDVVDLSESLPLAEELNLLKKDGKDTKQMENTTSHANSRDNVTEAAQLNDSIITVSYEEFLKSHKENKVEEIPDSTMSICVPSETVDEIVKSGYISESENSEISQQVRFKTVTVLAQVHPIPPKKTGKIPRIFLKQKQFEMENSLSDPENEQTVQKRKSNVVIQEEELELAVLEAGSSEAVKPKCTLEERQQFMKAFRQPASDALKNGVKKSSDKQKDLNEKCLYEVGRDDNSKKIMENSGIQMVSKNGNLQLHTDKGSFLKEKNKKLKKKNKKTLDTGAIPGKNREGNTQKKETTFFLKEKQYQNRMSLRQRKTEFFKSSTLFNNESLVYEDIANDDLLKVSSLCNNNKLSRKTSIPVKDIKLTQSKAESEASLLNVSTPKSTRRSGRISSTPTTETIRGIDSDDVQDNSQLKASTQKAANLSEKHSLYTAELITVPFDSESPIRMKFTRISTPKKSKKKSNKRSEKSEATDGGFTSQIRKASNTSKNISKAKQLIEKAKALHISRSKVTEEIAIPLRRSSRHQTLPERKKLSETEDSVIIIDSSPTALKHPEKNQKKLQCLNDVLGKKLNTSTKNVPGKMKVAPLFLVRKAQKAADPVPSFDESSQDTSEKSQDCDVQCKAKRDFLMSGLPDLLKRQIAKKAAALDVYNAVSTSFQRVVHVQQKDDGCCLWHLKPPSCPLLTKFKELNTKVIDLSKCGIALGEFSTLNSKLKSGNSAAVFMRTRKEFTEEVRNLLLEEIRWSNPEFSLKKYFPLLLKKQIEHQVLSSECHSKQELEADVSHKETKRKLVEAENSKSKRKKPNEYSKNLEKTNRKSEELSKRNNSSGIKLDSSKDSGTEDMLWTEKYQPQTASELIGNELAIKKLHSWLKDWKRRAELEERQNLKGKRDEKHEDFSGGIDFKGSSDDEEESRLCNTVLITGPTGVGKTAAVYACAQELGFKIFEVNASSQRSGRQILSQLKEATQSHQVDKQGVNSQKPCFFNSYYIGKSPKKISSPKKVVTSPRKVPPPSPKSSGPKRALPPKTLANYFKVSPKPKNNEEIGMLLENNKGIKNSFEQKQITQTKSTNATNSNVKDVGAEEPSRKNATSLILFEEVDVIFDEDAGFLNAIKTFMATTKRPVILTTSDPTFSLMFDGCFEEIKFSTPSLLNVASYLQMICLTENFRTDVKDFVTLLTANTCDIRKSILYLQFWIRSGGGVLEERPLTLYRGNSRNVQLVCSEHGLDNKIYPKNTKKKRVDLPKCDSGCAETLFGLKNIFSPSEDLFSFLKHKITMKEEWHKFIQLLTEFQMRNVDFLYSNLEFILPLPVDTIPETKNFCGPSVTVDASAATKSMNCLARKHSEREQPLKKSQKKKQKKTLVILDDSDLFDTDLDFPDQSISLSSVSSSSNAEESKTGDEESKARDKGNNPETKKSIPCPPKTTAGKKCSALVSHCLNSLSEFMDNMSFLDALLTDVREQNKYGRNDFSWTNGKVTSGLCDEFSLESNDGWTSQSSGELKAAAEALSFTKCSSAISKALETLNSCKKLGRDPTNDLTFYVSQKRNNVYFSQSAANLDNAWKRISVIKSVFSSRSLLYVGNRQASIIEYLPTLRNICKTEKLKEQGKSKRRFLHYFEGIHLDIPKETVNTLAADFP
Chain of Galactokinase (Homo sapiens) (P51570 whole entry, looked up): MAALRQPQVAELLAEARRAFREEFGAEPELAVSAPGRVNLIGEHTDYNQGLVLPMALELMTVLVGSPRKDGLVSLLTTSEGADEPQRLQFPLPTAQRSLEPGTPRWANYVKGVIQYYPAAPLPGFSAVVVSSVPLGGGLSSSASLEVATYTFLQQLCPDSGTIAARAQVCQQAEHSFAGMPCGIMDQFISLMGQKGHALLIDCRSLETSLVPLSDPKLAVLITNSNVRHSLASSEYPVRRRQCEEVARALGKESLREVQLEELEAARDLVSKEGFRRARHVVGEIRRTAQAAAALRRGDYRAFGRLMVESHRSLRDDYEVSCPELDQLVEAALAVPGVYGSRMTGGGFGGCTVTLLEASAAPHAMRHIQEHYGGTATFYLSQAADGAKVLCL
Chain of Phosphoglycerate kinase, glycosomal (Trypanosoma brucei brucei) (P07378 whole entry, looked up): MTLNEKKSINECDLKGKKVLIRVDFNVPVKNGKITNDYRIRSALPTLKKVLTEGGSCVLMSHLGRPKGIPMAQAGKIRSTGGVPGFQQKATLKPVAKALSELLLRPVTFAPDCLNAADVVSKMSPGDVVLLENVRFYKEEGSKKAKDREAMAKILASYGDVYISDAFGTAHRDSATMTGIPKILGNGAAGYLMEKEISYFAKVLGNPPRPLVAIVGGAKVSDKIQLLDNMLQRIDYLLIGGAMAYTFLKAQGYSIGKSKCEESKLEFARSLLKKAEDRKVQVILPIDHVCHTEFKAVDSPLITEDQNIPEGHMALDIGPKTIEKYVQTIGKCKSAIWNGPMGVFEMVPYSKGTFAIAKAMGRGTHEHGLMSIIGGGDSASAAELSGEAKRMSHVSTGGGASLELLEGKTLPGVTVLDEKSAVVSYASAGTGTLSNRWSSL
Chain of Thyrotropin-releasing hormone receptor (Homo sapiens) (P34981 whole entry, looked up): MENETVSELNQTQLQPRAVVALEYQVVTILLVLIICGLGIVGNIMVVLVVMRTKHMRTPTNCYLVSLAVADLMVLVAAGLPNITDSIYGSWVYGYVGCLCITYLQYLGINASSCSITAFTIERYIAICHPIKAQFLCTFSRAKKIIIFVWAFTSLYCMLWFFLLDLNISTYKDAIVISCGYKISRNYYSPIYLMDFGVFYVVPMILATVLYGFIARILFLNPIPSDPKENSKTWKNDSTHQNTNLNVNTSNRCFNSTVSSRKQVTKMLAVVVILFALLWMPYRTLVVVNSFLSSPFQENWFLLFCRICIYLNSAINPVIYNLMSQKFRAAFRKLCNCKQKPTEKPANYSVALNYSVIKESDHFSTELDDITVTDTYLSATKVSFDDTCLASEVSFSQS
Chain of phosphoglycerate mutase (Leishmania major) (Q4Q090 1-553): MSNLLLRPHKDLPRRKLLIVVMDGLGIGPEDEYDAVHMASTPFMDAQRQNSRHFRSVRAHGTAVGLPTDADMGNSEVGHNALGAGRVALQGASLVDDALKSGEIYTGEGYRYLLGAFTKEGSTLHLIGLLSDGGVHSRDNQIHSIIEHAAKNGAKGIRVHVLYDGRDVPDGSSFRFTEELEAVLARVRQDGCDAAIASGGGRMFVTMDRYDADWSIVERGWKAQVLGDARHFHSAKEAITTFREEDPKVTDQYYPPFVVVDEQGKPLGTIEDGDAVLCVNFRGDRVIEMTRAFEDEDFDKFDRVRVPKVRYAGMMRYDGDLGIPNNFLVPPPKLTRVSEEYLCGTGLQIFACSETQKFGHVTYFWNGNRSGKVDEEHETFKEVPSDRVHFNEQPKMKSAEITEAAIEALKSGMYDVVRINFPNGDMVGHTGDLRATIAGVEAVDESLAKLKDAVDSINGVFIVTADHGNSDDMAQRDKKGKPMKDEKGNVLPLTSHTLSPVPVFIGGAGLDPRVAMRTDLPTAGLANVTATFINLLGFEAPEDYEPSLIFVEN
Chain of DNA dC->dU-editing enzyme APOBEC-3G (Homo sapiens) (Q9HC16 whole entry, looked up): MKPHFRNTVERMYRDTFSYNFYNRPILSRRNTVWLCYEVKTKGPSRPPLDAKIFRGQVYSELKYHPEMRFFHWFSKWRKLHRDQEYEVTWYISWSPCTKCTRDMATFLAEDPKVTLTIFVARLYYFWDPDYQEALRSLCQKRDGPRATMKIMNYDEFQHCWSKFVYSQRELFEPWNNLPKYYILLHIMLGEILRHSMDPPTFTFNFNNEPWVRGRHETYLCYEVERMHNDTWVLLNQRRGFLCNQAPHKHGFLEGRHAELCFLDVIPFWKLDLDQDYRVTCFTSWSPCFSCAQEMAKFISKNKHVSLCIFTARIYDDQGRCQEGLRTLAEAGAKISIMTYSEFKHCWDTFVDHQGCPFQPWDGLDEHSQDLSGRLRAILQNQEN

In the case of `CCc1c(C)[nH]c2c1C(=O)C(CN1CCOCC1)CC2` (centres undefined), the Potency result in assay [1], in [2], in [4], in assay [11], in [12] and in assay [13] was “inactive” each time. The activation in assay [3] was 0.75% (inactive). In [4], the viability change amounted to 1.73%. Besides, the result in assay [5], in assay [6], in assay [7], in assay [8], in [9] and in assay [10] was inactive.
With `NC(Cc1ccc(Cl)cc1)C(=O)O` (centres undefined), the Potency entry in assay [1], in assay [2], in assay [11], in assay [12] and in assay [13] was “inactive” in each case. Further, the activation in assay [3] was 0.75% (inactive). Besides, the call in [6], in assay [7], in assay [8], in assay [9] and in assay [10] was inactive.
As for `c1cnc(N2CCN(Cc3ccc4c(c3)OCO4)CC2)nc1`, the Potency entry in [1], in assay [2], in assay [4], in [11] and in assay [12] was “inactive” throughout. Further, the activation in assay [3] was -3.31% (inactive). Also, the viability change in [4] came to 2.39%. Besides, the outcome in assay [5], in assay [6], in assay [7], in assay [9], in assay [10] and in [14] was inactive.
On to `CCn1cc(C(=O)O)c(=O)c2cc3c(cc21)OCO3`, for which the Potency entry in [1], in assay [2], in assay [4], in assay [11], in assay [12] and in [13] was “inactive” each time. The activation in assay [3] is -0.375% (inactive). In addition, the viability change in assay [4] is -3.79%. Besides, the molecule was called inactive in assay [6], in assay [7], in [8], in [9] and in assay [10].
With `O=C(O)CN(CCN(CC(=O)O)CC(=O)O)CCN(CC(=O)O)CC(=O)O`, the Potency entry in assay [1], in [2], in assay [4] and in assay [11] was “inactive” each time. In addition, the activation in assay [3] was 1.81% (inactive). Further, the viability change in assay [4] was -0.829%. Also, the outcome in [5], in assay [6], in [7], in assay [8], in assay [9] and in assay [10] was inactive.
For the molecule `COCCOC(=O)C1=C(C)NC(C)=C(C(=O)OC(C)C)C1c1cccc([N+](=O)[O-])c1` (centres undefined), the Potency result in assay [1], in [4] and in assay [11] was “inactive” each time. Moreover, the Potency in [2] is 11.6 µM (active). Besides, the activation in assay [3] is -5.81% (inactive). Further, the viability change in [4] amounted to 0.126%. Also, the call in [5], in assay [6], in assay [7], in assay [8], in assay [9] and in assay [10] was inactive.
In the case of `Nc1ncn([C@@H]2O[C@H](CO)[C@@H](O)[C@H]2O)c(=O)n1`, the result in assay [15], in assay [5], in assay [6], in assay [8], in assay [10] and in assay [16] was inactive. In [3], the activation is 1.31% (inactive). The Potency entry in assay [11] and in assay [17] was “inactive” in each case.
As for `O=C1CC2(CCCC2)CC(=O)N1CCCCN1CCN(c2ncccn2)CC1`, the Potency result in assay [1], in [2], in assay [11], in assay [12] and in assay [13] was “inactive” in each case. In [3], the activation is 0.688% (inactive). The result in assay [6], in [7], in assay [8], in [10] and in assay [14] was inactive.
Turning to `CC1=NS(=O)(=O)c2cc(Cl)ccc2N1`, the Potency entry in assay [1], in [2], in [4], in assay [11], in assay [12] and in assay [13] was “inactive” each time. Also, the viability change in assay [4] was 3.36%. The molecule was classed as inactive in [5], in assay [6], in [7], in assay [8], in assay [9] and in [10]. Besides, the outcome in [14] was inactive.

The record behind these values is PubChem BioAssay (NCATS).
